Rows were chosen to be rich in hits. Some 1.8% of all compounds tested hit in one or more screens of this group.
TrxR1 inh – inhibitors of rat thioredoxin reductase 1; O89049; recombinant rTrxR1, NADPH fluorescence consumption, selenite substrate; Potency, µM (titrated, usually from 114 µM), for inactives: at the highest dose activity change, negative = inhibition, usual class: inhibitors; 390,000 compounds, 1% hits; AID 588453; further: nearly all actives have a fitted effect of over 65% in size
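Rat TrxR1 (90 nM in the dispensed reagent) was pre-reduced with 400 uM NADPH for 5 min at room temperature, then incubated with compound for 15 min. After 400 uM selenite was added, NADPH fluorescence (Ex 340/Em 450 nm) was followed for 8 min.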
GCN5L2 inh – blocks human GCN5L2 histone acetyltransferase | Q92830 | GCN5L2 HAT assay, ThioGlo1 CoA-SH fluorescence | Potency, µM (series often up to 58.9 µM), for inactives: at the highest dose activity change, negative = inhibition, most hits filed as inhibitors | 390,000 compounds, 0.21% hits
Target sequence (Q92830 whole entry, looked up): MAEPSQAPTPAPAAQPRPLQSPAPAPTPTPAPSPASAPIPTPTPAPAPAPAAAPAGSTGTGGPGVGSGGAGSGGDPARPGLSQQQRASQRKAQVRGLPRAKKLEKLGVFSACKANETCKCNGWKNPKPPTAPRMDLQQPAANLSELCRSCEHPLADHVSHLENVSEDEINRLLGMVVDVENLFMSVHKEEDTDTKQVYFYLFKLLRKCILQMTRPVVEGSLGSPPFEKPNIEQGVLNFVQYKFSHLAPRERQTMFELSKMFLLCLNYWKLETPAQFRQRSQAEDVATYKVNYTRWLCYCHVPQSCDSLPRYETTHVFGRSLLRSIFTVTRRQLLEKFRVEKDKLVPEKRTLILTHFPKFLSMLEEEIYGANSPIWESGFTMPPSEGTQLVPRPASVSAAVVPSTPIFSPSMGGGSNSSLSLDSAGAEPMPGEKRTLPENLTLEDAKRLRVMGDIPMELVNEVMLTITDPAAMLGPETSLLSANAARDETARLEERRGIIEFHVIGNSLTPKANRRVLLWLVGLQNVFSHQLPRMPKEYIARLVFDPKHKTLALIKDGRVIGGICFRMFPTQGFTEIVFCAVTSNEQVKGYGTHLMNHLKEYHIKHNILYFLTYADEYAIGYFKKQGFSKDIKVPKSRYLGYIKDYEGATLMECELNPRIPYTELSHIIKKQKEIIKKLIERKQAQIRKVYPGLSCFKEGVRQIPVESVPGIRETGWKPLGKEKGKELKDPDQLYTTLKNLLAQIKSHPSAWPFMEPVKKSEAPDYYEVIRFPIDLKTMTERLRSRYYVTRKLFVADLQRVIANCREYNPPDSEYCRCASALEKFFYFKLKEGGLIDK
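Titration-based screen in which CoA formation is detected via maleimide probe ThioGlo1 (50uM) turning fluorescent on thiol reaction; substrates H3(1-25) 75uM and acetyl-CoA 70uM, GCN5L2 20nM, 20 min incubation at room temperature.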
TrxR1 substrate – rat thioredoxin reductase 1 substrate activity | 390,000 compounds, 0.01% hits | O89049 | Potency, µM (doses to about 114 µM), for the others: at the highest dose activity change, negative = substrate turnover | purified TrxR1 substrate turnover, NADPH consumption readout; further: nearly all actives have a fitted effect of over 50% in size
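Rat TrxR1, dispensed at 90 nM, was prereduced with 400 uM NADPH (final) for 5 min at ~22 deg C, then incubated with compound 15 min before 400 uM selenite. A first-read NADPH fluorescence drop versus no-compound background flagged substrates.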
VDR inh – vitamin D3 receptor (human) inhibition; P11473; VDR-SRC2-3 peptide fluorescence polarization, 2 h; Potency, µM, for the others: max response, negative = inhibition, usual class: inhibitors; 400,000 compounds, 0.93% hits; AID 504847
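Fluorescence polarization assay of small-molecule disruption of VDR binding to coregulator peptide SRC2-3. Compounds and controls pin-transferred, then read after 2 h incubation at ambient room temperature.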
* marks the source's active call; other numbers are inactive results; ? = inconclusive; / = no result given; ! = a repeat was not active; [ ] = dose if it differs, or a comment. The call rests on the fitted dose curve; in most records, active means well fitted curve in the direction sought with a large enough effect; inconclusive means small, poorly fitted or top-dose-only effect, or another doubt; inactive means no such curve, though single readings can be large; an effect the other way counts as inactive or inconclusive. On the % scale 0 is the no-effect control and ±100 the full control effect; potency means the concentration at half of the fitted maximal effect.

SMILES | TrxR1 inh | GCN5L2 inh | TrxR1 substrate | VDR inh
Cc1cc(C=C2C(=O)N(C)C(=S)N(C)C2=O)c(C)n1-c1cccnc1 | 20µM* | -14.0% | -4.9% | ?
O=C1NC(=S)NC(=O)C1=Cc1ccc(OCc2ccccc2)cc1 | 7.94µM* | / | 3.3% | 39.8µM*
COC(=O)[C@@H]1[C@@H](C(=O)OC)C2(c3ccccc3-c3ccccc32)N(c2ccc(Cl)cc2)N1C#N | 11.2µM* | -5.1% | -3.3% | ?
O=[N+]([O-])c1ccc(-c2[se]c3ccccc3c2I)cc1 | / | 25.1µM* | / | ?
Cc1oc(-c2ccccc2F)nc1CS(=O)CC(=O)N1CCC2(CC1)OCCO2 (stereo not given) | ? | -1.7% | 7.7% | -25.1%
Cc1ccc2nc3sc(=O)sc3nc2c1 | / | ? | / | 8.91µM*
NCC(=O)c1cccc([N+](=O)[O-])c1 | -9.7% | / | 3.9% | /
N#CC1(c2ccccc2)CCN(C2CC(=O)N(c3ccc4c(c3)OCO4)C2=O)CC1 (stereo not given) | 70.8µM* | 5.3% | 5.0% | -6.8%
Cc1cc(C=C2C(=O)NC(=S)NC2=O)c(C)n1-c1ccc2c(c1)OCO2 | ? | 37.4% | -20.0% | 70.8µM*
COc1ccc(N2C(=O)/C(=C/c3ccc(C)o3)C(=O)NC2=S)c(OC)c1 | 14.1µM* | -26.5% | -2.1% | 6.8%
O=C1NC(=O)N(Cc2ccccc2)C(=O)/C1=C\c1ccco1 | -50.4% | ? | -6.0%[57.1 µM] | -3.0%
NS(=O)(=O)c1ccc(-c2ccc(C=C3C(=O)NC(=S)NC3=O)o2)cc1 | / | -8.9% | / | /
N[C@@H](Cn1ccc(=O)c(O)c1)C(=O)O | 20.7%[57.1 µM] | -5.0% | 12.1%[57.1 µM] | 0.9%
N#CC(C#N)=NNc1ccc(S(=O)(=O)N2CCCC2)cc1 | ? | -9.3% | -22.0% | ?
C=CCN1C(=O)NC(=O)/C(=C/c2ccc(N(C)C)c(Br)c2)C1=O | ? | -1.2% | -0.4% | 79.4µM*
NCC(O)c1cc(O)c(O)cc1F (stereo not given) | ? | 0.5% | 2.2%[57.1 µM] | 28.2µM*!
CCN(CC)c1ccc(/C=C2\C(=O)NC(=O)N(Cc3ccco3)C2=O)cc1 | 28.2µM* | 0.3% | -8.1% | ?
CN(CC(=O)O)C(=O)[C@H](Cc1ccccc1)NC(=O)[C@@H](CCCN=C(N)N)NC(=O)[C@@H](N)Cc1ccc(O)cc1 | / | -19.3% | / | 0.9%
CC1(C(=O)O)CCCC2(C)c3cc(O)ccc3CCC12 (stereo not given) | 23.8% | / | 0.7% | 6.1%
CC(n1cc(C[C@H](N)C(=O)O)c2ccccc21)n1cc(C[C@H](N)C(=O)O)c2ccccc21 | / | -29.8% | / | ?
OCCCc1ccc(O)c(O)c1 | 79.4µM* | -1.9% | 4.7% | -12.9%
CC1CC2CCC(O2)C(C)C(=O)OC(C)CC2CCC(O2)C(C)C(=O)OC(C)CC2CCC(O2)C(C)C(=O)OC(C)CC2CCC(O2)C(C)C(=O)O1 (stereo not given) | / | -14.3% | / | 10.0%
COC(=O)C1=C(C(=O)OC)C2OC1c1cc3ccccc3cc12 | 2.51µM* | / | 1.4% | 8.91µM*
CNNC | / | -22.7% | / | ?
O=C(CCN1CC2CCC(CC2)C1)c1cccs1 | 0.447µM* | / | 7.4%[11.4 µM] | 44.7µM*
SMILES | TrxR1 inh | GCN5L2 inh | TrxR1 substrate | VDR inh
CC1=NN(c2ccccc2)C(=O)/C1=C/c1c(O)[nH]c(=O)[nH]c1=O | -11.6%[57.1 µM] | -4.3% | -9.6%[57.1 µM] | -8.7%
CCOP(=S)(OCC)O/N=C(\C#N)c1ccccc1Cl | / | -17.6% | / | 22.4µM*
CC[C@H](C)[C@H](NC(=O)CN)C(=O)N[C@@H](CC(C)C)C(=O)NCC(=O)N[C@@H](Cc1ccccc1)C(=O)N[C@H](C(=O)N[C@@H](Cc1ccccc1)C(=O)N[C@H](C(=O)N[C@@H](CC(C)C)C(=O)O)[C@@H](C)O)C(C)C | / | -8.9% | / | -0.2%
CCOP(=O)(OCC)c1nc(-c2cccc3ccccc23)oc1NCc1ccccc1 | 71.8% | -4.7% | 399.2% | -8.4%
CC1=C(O)C(=O)[C@H]2O[C@@H]2C1=O | / | 8.4% | / | ?
C=C(C)[C@@]12OC3(c4ccccc4)O[C@@H]1[C@@H]1[C@@H]4O[C@]4(CO)[C@@H](O)[C@]4(O)C(=O)C(C)=C[C@H]4[C@@]1(O3)[C@H](C)[C@H]2OC(=O)/C=C/C=C/c1ccccc1 | / | 21.3% | / | -1.2%
CCOP(=S)(OCC)SCn1c(=O)oc2cc(Cl)ccc21 | / | ? | / | 35.5µM*
O=C1NC(=S)NC(=O)C1c1ccccc1 | -16.6% | / | -12.7% | ?
COc1ccc(N2C(=O)NC(=O)/C(=C/c3ccc4c(c3)Cc3ccccc3-4)C2=O)cc1 | / | -20.1% | / | /
Cc1cc(/C=C2/C(=O)NC(=O)N(C)C2=O)c(C)n1-c1ccccc1 | 0.6% | -2.6% | 5.6% | 9.3%
C[C@@H](C(=O)O)c1ccc(C(=O)c2cccs2)cc1 | / | 0.0%[21.4 µM] | / | -4.0%
CC(C)c1cc2c(c(O)c1O)[C@@]1(C(=O)O)CCCC(C)(C)[C@@H]1CC2 | / | -23.0% | / | 20µM*
C=CCn1c(O)c(/C=C2/C=c3ccccc3=N2)c(=O)[nH]c1=S | 20µM* | ? | -7.0% | 19.1%
CN1/C(=C\C=C2C(=O)NC(=S)NC2=O)C(C)(C)c2ccccc21 | 1.9%[57.1 µM] | -15.1% | -4.0%[57.1 µM] | 57.2%
Cc1ccc(C[N+](C)(C)C)o1 | / | 14.1µM*! | / | -0.7%
COC(=O)C1=C(C)NC(C)=C(C(=O)NCCCN2CCC(c3ccccc3)(c3ccccc3)CC2)C1c1ccc([N+](=O)[O-])cc1 (stereo not given) | / | 0.0% | / | ?
CCCCCCCC/C=C\CCCCCCCC(=O)OC[C@@H](COP(O)(O)=S)OC | / | 5.01µM* | / | 17.8µM*
COc1ccc(C[C@H]2NC[C@H](O)[C@H]2OC(C)=O)cc1 | 39.8µM* | -9.0% | 5.5% | 4.1%
Cn1cccc1/C=C1/C(=O)NC(=S)N(Cc2ccc(F)cc2)C1=O | 44.7µM* | -17.0% | -1.7% | ?
CCc1c(C)nc(N)nc1N1N=C1SC | 20.3% | -6.7%[0.501 µM] | 3.5% | -3.1%
CNCCc1c[nH]c2ccccc12 | 56.2µM* | -1.8% | 4.7% | -8.7%
Cc1ccccc1-n1c(O)c(/C=C2/C(c3ccccc3)=Nc3ccccc32)c(=O)[nH]c1=O | ? | -5.2% | -11.5% | 89.1µM*
O=C1NC(=O)C(=Cc2ccc(-c3ccccc3[N+](=O)[O-])o2)C(=O)N1 | -0.3%[57.1 µM] | -21.5% | 4.5%[57.1 µM] | 39.8µM*
CCCCCCCCCC[Si](C)(C)CCC(=O)N[C@@H](Cc1ccc(C)cc1)c1ccccc1 | 5.0% | / | -0.4% | /
Cc1cccc(-n2c(O)c(/C=C/C=Nc3ccccc3)c(=O)[nH]c2=O)c1 | ? | -8.2% | ? | 9.5%
SMILES | TrxR1 inh | GCN5L2 inh | TrxR1 substrate | VDR inh
O=C1NC(=O)C(=Cc2ccccc2Oc2ccc(F)cc2)C(=O)N1 | 12.6µM* | -2.0% | -3.9%[57.1 µM] | 50.1µM*
C=C(C)C1CCC(C)=CC1c1c(O)cc(O)cc1CCCCC (stereo not given) | / | -12.1% | / | ?
Cc1c(C=O)c2ccccc2n1Cc1ccccc1 | 20.1%[57.1 µM] | -11.3% | 7.3%[57.1 µM] | -1.2%
O=C1NC(=O)N(c2cccc(Br)c2)C(=O)/C1=C/c1ccsc1 | 44.7µM* | -17.2% | 3.6% | ?
O=C1NC(=O)N(c2ccc(F)cc2)C(=O)/C1=C/c1ccsc1 | ? | -3.2% | 0.6%[57.1 µM] | ?
C[C@H](N)C(=O)N[C@@H](C)C(=O)N[C@@H](Cc1ccccc1)C(=O)CCl | / | 9.2% | / | ?
O=S(=O)(c1ccc(Cl)cc1)c1cc(Cl)c(Cl)cc1Cl | / | 3.2% | / | -14.3%

Assay outcomes: PubChem, National Center for Advancing Translational Sciences (NCATS)
